Data reported in the supplement of paper PMC10849652.
Of roughly 8,800 targets only a part is listed; those with a hit were picked by preference. About 0.5% of all pairs of compound and target were hits.

compound: C[C@H](C1=CC=C(C=C1)C(=O)NC2=C3C=CNC3=NC=C2)N; test: log2 fold change, soluble protein after heating vs DMSO (PISA); higher = thermal stabilisation; K562 lysate, 10 uM; active = over 0.2 and 3.5 SD of the protein, either way, in both replicates (recomputed)
Procedure, shortened: (§1)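 To prepare the extract, K562 pellets were dounce-homogenised in PBS pH 7.4 with 1 mM MgCl2, giving crude material at 1 mg/mL protein. This was treated with 10 μM compound for 30 min, then heated in aliquots for 3 min over 48°C-58°C before pooling and addition of NP-40 to 0.5% at 4°C. Centrifugation at 21,000xg for 90 min left soluble protein in the supernatant, which TMTpro 16plex LC-MS/MS quantified with equalised channel sums. Results are log-two fold changes in thermal stability compared with solvent controls, from duplicates.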

Sequence of UniProt O75152 (O75152 whole entry, looked up): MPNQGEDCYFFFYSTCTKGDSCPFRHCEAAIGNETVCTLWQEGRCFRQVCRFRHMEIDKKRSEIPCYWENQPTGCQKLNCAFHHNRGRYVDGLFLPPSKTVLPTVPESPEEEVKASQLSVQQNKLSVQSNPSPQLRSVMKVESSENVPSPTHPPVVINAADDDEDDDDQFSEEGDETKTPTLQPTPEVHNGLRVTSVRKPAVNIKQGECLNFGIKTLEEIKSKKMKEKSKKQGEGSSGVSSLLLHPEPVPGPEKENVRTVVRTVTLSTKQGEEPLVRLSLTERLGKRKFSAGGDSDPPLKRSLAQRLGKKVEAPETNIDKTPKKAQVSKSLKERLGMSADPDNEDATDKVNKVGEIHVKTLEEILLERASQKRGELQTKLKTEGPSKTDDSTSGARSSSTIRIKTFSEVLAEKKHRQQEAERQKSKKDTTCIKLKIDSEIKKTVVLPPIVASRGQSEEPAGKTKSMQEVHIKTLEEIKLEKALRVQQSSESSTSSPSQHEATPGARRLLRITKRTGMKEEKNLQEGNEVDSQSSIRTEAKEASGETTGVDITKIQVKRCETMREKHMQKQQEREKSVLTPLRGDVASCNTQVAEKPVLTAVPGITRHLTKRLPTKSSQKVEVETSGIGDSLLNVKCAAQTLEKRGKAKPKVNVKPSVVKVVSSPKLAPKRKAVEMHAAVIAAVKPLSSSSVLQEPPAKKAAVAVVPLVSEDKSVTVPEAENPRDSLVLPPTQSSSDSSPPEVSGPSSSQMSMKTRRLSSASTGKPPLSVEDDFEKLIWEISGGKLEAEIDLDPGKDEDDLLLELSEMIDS
Sequence of UniProt Q96QU8 (Q96QU8 whole entry, looked up): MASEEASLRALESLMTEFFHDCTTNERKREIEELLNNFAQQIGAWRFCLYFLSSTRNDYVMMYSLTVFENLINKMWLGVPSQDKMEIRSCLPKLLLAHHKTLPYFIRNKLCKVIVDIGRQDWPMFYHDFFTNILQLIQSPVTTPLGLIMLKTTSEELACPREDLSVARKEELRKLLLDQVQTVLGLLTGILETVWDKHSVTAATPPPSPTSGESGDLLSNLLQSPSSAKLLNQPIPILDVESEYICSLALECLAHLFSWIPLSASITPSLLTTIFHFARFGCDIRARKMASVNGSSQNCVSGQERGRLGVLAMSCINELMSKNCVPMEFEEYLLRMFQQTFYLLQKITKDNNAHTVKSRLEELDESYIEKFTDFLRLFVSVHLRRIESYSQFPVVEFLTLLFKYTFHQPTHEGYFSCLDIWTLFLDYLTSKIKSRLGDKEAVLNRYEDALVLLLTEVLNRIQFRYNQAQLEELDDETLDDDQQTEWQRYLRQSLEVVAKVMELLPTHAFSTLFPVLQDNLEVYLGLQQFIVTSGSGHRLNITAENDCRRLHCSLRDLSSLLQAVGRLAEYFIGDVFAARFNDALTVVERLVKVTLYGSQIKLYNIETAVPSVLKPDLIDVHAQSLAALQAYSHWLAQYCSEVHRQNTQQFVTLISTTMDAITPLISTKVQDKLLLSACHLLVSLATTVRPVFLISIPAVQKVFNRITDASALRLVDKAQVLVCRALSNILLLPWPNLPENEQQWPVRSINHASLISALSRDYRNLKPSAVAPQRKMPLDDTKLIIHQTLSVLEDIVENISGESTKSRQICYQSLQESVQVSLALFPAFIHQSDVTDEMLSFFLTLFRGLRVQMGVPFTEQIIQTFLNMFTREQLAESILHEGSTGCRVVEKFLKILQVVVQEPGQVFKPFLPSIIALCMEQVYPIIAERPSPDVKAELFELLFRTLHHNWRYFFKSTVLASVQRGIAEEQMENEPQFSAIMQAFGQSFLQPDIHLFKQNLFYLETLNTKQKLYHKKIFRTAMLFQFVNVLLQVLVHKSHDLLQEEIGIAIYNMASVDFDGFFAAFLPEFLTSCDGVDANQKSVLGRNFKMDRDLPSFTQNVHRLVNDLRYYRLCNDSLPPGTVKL
Sequence of UniProt Q7Z3J2 (Q7Z3J2 whole entry, looked up): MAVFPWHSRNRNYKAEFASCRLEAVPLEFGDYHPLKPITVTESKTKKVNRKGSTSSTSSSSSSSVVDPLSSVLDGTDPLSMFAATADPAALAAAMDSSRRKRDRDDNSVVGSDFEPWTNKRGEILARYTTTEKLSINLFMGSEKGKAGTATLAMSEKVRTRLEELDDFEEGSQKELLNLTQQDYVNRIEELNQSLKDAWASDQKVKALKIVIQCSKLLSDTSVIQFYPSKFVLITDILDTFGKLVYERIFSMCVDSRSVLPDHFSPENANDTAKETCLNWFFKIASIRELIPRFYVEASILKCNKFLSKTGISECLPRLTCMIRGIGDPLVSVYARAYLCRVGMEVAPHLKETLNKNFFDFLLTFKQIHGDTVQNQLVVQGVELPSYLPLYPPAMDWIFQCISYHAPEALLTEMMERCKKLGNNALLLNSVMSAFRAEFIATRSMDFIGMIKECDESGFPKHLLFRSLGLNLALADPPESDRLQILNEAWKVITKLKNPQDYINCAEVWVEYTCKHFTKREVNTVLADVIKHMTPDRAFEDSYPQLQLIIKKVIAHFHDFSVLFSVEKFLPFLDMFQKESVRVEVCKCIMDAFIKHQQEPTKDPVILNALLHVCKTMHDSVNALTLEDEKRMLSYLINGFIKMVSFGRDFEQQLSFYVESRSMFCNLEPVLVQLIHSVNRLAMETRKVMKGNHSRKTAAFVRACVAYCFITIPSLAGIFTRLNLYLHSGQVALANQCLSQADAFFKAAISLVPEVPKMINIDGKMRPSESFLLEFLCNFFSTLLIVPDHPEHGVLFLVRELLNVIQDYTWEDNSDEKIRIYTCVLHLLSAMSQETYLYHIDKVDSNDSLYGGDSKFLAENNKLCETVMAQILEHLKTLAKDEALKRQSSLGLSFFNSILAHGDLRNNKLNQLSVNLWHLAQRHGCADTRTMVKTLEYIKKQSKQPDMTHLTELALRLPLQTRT
Sequence of UniProt Q9UKW4 (Q9UKW4 whole entry, looked up): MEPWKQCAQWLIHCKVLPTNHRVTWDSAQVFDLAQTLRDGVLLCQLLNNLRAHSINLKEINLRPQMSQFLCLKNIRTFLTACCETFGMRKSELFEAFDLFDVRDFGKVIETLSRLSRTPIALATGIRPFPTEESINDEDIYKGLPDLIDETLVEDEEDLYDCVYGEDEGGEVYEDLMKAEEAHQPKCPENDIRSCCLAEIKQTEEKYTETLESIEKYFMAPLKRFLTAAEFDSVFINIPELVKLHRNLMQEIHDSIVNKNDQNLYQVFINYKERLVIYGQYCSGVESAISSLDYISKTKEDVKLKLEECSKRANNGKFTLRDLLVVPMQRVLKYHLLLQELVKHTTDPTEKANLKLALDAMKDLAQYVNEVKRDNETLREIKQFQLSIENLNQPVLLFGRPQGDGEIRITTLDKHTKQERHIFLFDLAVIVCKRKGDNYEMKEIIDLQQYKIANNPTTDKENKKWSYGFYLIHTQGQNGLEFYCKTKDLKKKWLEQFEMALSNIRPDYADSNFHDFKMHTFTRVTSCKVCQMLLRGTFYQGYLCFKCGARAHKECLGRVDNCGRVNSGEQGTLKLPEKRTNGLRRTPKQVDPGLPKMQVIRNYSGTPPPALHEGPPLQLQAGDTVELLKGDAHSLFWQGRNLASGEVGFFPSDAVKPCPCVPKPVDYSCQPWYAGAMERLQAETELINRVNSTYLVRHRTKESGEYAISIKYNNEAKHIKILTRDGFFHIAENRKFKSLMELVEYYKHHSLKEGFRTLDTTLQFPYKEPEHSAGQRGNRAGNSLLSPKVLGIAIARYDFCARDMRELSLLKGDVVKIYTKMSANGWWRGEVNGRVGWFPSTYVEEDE
Sequence of UniProt O95619 (O95619 whole entry, looked up): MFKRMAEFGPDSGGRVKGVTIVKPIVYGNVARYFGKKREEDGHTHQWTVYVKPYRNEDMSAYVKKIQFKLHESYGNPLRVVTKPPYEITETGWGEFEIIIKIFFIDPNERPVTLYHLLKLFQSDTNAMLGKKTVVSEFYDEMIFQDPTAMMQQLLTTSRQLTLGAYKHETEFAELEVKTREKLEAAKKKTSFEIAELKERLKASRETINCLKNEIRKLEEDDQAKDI
Sequence of UniProt Q86T24 (Q86T24 whole entry, looked up): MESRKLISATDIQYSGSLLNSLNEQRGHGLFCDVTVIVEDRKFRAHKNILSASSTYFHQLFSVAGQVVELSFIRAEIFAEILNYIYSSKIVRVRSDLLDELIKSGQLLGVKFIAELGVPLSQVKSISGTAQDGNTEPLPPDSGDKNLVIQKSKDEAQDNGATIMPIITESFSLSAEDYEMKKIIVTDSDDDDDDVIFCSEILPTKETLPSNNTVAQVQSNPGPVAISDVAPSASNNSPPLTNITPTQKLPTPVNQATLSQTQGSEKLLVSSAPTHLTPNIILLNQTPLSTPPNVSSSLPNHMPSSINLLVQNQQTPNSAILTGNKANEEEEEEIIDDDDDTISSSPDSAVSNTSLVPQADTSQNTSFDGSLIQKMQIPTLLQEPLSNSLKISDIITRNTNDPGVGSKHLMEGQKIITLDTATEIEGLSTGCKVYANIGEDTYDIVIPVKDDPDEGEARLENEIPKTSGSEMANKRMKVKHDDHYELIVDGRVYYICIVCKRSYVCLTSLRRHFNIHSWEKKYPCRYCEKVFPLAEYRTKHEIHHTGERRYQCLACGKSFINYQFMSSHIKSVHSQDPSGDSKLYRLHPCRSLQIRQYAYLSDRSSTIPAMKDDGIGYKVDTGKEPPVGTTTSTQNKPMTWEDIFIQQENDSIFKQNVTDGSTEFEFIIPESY
Sequence of UniProt A8MPS7 (A8MPS7 whole entry, looked up): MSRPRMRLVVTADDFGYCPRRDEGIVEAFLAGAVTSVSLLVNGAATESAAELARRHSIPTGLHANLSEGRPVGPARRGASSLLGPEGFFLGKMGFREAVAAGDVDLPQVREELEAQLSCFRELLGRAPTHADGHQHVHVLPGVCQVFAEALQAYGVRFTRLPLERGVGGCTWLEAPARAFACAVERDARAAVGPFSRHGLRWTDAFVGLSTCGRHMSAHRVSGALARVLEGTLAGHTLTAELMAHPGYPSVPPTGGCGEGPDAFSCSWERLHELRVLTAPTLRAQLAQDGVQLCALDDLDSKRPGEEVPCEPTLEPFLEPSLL

Row | Target | log2 fold change
1 | YES1 (UniProt P07947) | -0.101 (inactive)
2 | XAB2 (UniProt Q9HCS7) | 0.025 (inactive)
3 | VCPIP1 (UniProt Q96JH7) | -0.059 (inactive)
4 | ZC3H13 (UniProt Q5T200) | 0.039 (inactive)
5 | ZNF609 (UniProt O15014) | -0.028 (inactive)
6 | ZC3H11A (UniProt O75152) | 0.222 (inactive)
7 | VPS28 (UniProt Q9UK41) | -0.132 (inactive)
8 | ZMYM4 (UniProt Q5VZL5) | -0.07 (inactive)
9 | ZNF217 (UniProt O75362) | -0.045 (inactive)
10 | YDJC (UniProt A8MPS7) | -0.031 (inactive)
11 | XPNPEP1 isoform 3 (UniProt Q9NQW7) | 0.001 (inactive)
12 | USP9X (UniProt Q93008) | -0.015 (inactive)
13 | UQCRC2 (UniProt P22695) | -0.011 (inactive)
14 | WRB (UniProt O00258) | -0.138 (inactive)
15 | ZBTB33 (UniProt Q86T24) | -0.165 (inactive)
16 | WDR62 isoform 4 (UniProt O43379) | -0.021 (inactive)

Row | Target | log2 fold change
17 | XPO6 (UniProt Q96QU8) | -0.158 (inactive)
18 | VPS35L (UniProt Q7Z3J2) | -0.025 (inactive)
19 | YEATS4 (UniProt O95619) | 0.609 (active)
20 | YWHAQ (UniProt P27348) | 0.466 (active)
21 | VRK1 (UniProt Q99986) | 0.172 (inactive)
22 | ZC3HC1 (UniProt Q86WB0) | 0.222 (active)
23 | USP3 (UniProt Q9Y6I4) | 0.031 (inactive)
24 | VPS11 (UniProt Q9H270) | -0.008 (inactive)
25 | VPS16 (UniProt Q9H269) | -0.019 (inactive)
26 | WDR20 isoform 7 (UniProt Q8TBZ3) | -0.416 (active)
27 | VAV3 isoform 4 (UniProt Q9UKW4) | -0.655 (active)
28 | WRNIP1 (UniProt Q96S55) | 0.054 (inactive)
29 | UNC13D (UniProt Q70J99) | 0.029 (inactive)
30 | VARS (UniProt P26640) | -0.004 (inactive)
31 | UTP18 (UniProt Q9Y5J1) | 0.097 (inactive)

compound: C[C@H](Nc1ncnc2nc[nH]c12)c1cc2cccc(Cl)c2c(=O)n1-c1ccccc1 [duvelisib]; test: as above
Procedure, shortened: as §1

Row | Target | log2 fold change
32 | YES1 (UniProt P07947) | -0.066 (inactive)
33 | XAB2 (UniProt Q9HCS7) | 0.038 (inactive)
34 | VCPIP1 (UniProt Q96JH7) | -0.002 (inactive)
35 | ZC3H13 (UniProt Q5T200) | 0.041 (inactive)
36 | ZNF609 (UniProt O15014) | -0.042 (inactive)
37 | ZC3H11A (UniProt O75152) | 0.013 (inactive)
38 | VPS28 (UniProt Q9UK41) | -0.032 (inactive)
39 | ZMYM4 (UniProt Q5VZL5) | -0.007 (inactive)
40 | ZNF217 (UniProt O75362) | -0.011 (inactive)
41 | YDJC (UniProt A8MPS7) | -0.044 (inactive)
42 | XPNPEP1 isoform 3 (UniProt Q9NQW7) | 0.049 (inactive)
43 | USP9X (UniProt Q93008) | -0.017 (inactive)
44 | UQCRC2 (UniProt P22695) | 0.001 (inactive)
45 | WRB (UniProt O00258) | 0.006 (inactive)
46 | ZBTB33 (UniProt Q86T24) | -0.041 (inactive)
47 | WDR62 isoform 4 (UniProt O43379) | 0.006 (inactive)

Row | Target | log2 fold change
48 | XPO6 (UniProt Q96QU8) | 0.06 (inactive)
49 | VPS35L (UniProt Q7Z3J2) | 0.02 (inactive)
50 | YEATS4 (UniProt O95619) | -0.015 (inactive)
51 | YWHAQ (UniProt P27348) | -0.012 (inactive)
52 | VRK1 (UniProt Q99986) | 0.013 (inactive)
53 | ZC3HC1 (UniProt Q86WB0) | 0.013 (inactive)
54 | USP3 (UniProt Q9Y6I4) | 0.01 (inactive)
55 | VPS11 (UniProt Q9H270) | -0.04 (inactive)
56 | VPS16 (UniProt Q9H269) | 0.013 (inactive)
57 | WDR20 isoform 7 (UniProt Q8TBZ3) | 0.043 (inactive)
58 | VAV3 isoform 4 (UniProt Q9UKW4) | -0.008 (inactive)
59 | WRNIP1 (UniProt Q96S55) | 0.012 (inactive)
60 | UNC13D (UniProt Q70J99) | -0.039 (inactive)
61 | VARS (UniProt P26640) | 0.002 (inactive)
62 | UTP18 (UniProt Q9Y5J1) | -0.065 (inactive)

compound: Cc1cc(Nc2cc(CN3CCOCC3)c3nc(C)c(Cc4ccc(Cl)cc4F)n3n2)n[nH]1 [gandotinib]; test: as above
Procedure, shortened: as §1

Row | Target | log2 fold change
63 | YES1 (UniProt P07947) | 0.212 (inactive)
64 | XAB2 (UniProt Q9HCS7) | -0.055 (inactive)
65 | VCPIP1 (UniProt Q96JH7) | -0.038 (inactive)
66 | ZC3H13 (UniProt Q5T200) | -0.063 (inactive)
67 | ZNF609 (UniProt O15014) | 0.16 (inactive)
68 | ZC3H11A (UniProt O75152) | -0.12 (inactive)
69 | VPS28 (UniProt Q9UK41) | 0.018 (inactive)
70 | ZMYM4 (UniProt Q5VZL5) | 0.004 (inactive)
71 | ZNF217 (UniProt O75362) | -0.009 (inactive)
72 | YDJC (UniProt A8MPS7) | 0.02 (inactive)
73 | XPNPEP1 isoform 3 (UniProt Q9NQW7) | 0.002 (inactive)
74 | USP9X (UniProt Q93008) | -0.127 (inactive)
75 | UQCRC2 (UniProt P22695) | -0.004 (inactive)
76 | WRB (UniProt O00258) | 0.348 (active)
77 | ZBTB33 (UniProt Q86T24) | 0.028 (inactive)
78 | WDR62 isoform 4 (UniProt O43379) | -0.032 (inactive)

Row | Target | log2 fold change
79 | XPO6 (UniProt Q96QU8) | 0.005 (inactive)
80 | VPS35L (UniProt Q7Z3J2) | -0.029 (inactive)
81 | YEATS4 (UniProt O95619) | -0.126 (inactive)
82 | YWHAQ (UniProt P27348) | -0.089 (inactive)
83 | VRK1 (UniProt Q99986) | -0.078 (inactive)
84 | ZC3HC1 (UniProt Q86WB0) | -0.082 (inactive)
85 | USP3 (UniProt Q9Y6I4) | -0.056 (inactive)
86 | VPS11 (UniProt Q9H270) | -0.083 (inactive)
87 | VPS16 (UniProt Q9H269) | -0.024 (inactive)
88 | WDR20 isoform 7 (UniProt Q8TBZ3) | -0.009 (inactive)
89 | VAV3 isoform 4 (UniProt Q9UKW4) | 0.135 (inactive)
90 | WRNIP1 (UniProt Q96S55) | -0.047 (inactive)
91 | UNC13D (UniProt Q70J99) | -0.089 (inactive)
92 | VARS (UniProt P26640) | -0.092 (inactive)
93 | UTP18 (UniProt Q9Y5J1) | -0.055 (inactive)
